# Test results from PubChem BioAssay.
# Active and inactive are the calls of the source.
# Legend:
# [1] = system: Plasmodium falciparum Sir2 (PF13_0152, Sir2A); assay: Plasmodium falciparum Sir2A binding compounds – biochemical, small-molecule microarray, 635 nm fluorescence, primary screen (AID 1098); conditions: fluorescence 635 nm, higher = more signal;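 also: score merges spot fluorescence intensity with its signal-to-noise ratio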
# [2] = probe aDKK1 binding to arrayed compounds – biochemical, biotinylated probe, 635/667 nm fluorescence, primary screen (AID 1099); conditions: small-molecule microarray, higher = more signal;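 also: score merges 667nm spot fluorescence with signal to noise across triplicate slides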
# [3] = probe aCHRDL2 binding to arrayed compounds – biochemical, biotinylated probe, 635/667 nm fluorescence, primary screen (AID 1100); conditions: small-molecule microarray, higher = more signal
# [4] = change in splice reporter luminescence, either direction, cell-based, HEK293, spliceosome inhibition project, primary screen (AID 1101); conditions: HEK293 splicing luciferase reporter, 24 h, higher = more signal, called active from +8 up or from −8 down;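 also: HEK293 cells carrying a splicing-competent luciferase reporter gene; test concentration not given here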
# [5] = molecular target: Fibroblast growth factor 10 (Homo sapiens) (UniProt O15520); assay: compounds binding fibroblast growth factor 10 – biochemical, small-molecule microarray, 635 nm fluorescence, primary screen (AID 1102); conditions: FGF10 binding, fluorescence 635 nm, higher = more signal
# Chain of Fibroblast growth factor 10 (Homo sapiens) (O15520 whole entry, looked up): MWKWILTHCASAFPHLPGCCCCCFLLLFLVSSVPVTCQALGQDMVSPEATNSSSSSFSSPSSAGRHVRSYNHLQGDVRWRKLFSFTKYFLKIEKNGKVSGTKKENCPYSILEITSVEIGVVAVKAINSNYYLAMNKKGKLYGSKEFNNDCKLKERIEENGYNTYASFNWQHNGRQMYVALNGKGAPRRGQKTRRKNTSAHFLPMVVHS
# [6] = system: glycogen synthase kinase-3 (GSK3A per assay name; protocol says GSK3B); assay: compounds binding glycogen synthase kinase-3 – biochemical, small-molecule microarray, 635 nm fluorescence, GSK3A, primary screen (AID 1103); conditions: fluorescence 635 nm, higher = more signal; also: the record names both GSK3A and GSK3B
# [7] = molecular target: Epidermal growth factor receptor (Homo sapiens) (UniProt P00533); assay: compounds binding epidermal growth factor receptor – biochemical, small-molecule microarray, 635 nm fluorescence, primary screen (AID 1104); conditions: EGFR binding, higher = more signal;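 also: score merges 667 nm emission intensity with spot signal to noise over triplicate slides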
# Chain of Epidermal growth factor receptor (Homo sapiens) (P00533 whole entry, looked up): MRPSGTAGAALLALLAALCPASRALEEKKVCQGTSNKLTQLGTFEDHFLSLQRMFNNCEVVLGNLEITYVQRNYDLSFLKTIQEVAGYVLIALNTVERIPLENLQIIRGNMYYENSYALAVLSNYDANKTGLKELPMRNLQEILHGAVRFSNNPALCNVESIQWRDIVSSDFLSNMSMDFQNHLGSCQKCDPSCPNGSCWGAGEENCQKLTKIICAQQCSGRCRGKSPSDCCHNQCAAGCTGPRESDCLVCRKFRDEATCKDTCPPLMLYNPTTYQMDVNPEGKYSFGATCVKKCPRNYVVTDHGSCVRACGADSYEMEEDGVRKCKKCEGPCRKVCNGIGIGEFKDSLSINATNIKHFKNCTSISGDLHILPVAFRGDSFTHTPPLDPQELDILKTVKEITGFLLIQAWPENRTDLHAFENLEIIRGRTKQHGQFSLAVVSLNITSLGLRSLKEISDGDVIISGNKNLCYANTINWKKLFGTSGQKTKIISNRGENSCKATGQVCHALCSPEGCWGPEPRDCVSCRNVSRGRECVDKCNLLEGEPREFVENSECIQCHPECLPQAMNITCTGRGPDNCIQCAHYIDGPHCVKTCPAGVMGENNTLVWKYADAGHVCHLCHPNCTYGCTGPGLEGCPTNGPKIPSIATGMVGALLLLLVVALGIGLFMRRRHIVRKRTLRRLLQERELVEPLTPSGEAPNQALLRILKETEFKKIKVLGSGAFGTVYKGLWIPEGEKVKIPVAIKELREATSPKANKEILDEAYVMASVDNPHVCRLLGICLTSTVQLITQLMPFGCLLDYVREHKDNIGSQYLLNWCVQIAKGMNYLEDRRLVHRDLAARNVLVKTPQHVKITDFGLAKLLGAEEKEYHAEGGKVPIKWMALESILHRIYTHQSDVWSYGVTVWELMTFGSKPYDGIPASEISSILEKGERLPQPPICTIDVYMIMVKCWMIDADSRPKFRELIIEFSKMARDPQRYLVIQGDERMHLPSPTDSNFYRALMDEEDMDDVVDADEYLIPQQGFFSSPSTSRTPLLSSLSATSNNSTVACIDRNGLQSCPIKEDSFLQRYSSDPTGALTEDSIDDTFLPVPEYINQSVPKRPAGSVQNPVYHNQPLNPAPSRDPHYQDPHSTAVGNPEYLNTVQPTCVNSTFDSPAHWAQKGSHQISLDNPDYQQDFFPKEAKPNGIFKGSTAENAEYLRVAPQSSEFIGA
# [8] = molecular target: Follistatin-related protein 3 (Homo sapiens) (UniProt O95633); assay: compounds binding follistatin-related protein 3 – biochemical, small-molecule microarray, 635 nm fluorescence, primary screen (AID 1105); conditions: FSTL3 binding, higher = more signal;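 also: score merges emission near 667 nm and signal to noise per printed spot across three slides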
# Chain of Follistatin-related protein 3 (Homo sapiens) (O95633 whole entry, looked up): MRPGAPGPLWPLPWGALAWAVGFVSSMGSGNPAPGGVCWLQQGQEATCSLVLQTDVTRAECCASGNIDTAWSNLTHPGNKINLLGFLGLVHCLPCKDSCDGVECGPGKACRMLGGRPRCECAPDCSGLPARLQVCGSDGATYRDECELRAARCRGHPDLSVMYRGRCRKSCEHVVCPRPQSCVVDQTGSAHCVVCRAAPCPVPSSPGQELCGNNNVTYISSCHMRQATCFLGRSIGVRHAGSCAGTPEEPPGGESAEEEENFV
# [9] = molecular target: Dickkopf-related protein 1 (Homo sapiens) (UniProt O94907); assay: small molecules binding DKK1 protein – biochemical, small-molecule microarray, 635 nm fluorescence scan, primary screen (AID 1106); conditions: higher = more signal;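 also: score merges emission near 667 nm with signal to noise over three replicate slides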
# Chain of Dickkopf-related protein 1 (Homo sapiens) (O94907 whole entry, looked up): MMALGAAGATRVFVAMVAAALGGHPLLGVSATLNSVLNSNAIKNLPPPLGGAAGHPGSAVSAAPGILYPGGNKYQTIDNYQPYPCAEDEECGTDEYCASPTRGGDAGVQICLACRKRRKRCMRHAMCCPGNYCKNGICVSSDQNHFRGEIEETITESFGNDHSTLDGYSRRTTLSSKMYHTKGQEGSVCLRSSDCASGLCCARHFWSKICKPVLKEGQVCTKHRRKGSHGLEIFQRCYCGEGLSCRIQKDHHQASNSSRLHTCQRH
# [10] = system: Inhibin beta A chain (activin A); assay: small molecules binding activin A – biochemical, small-molecule microarray, 635 nm fluorescence scan, primary screen (AID 1107); conditions: INHBA, higher = more signal;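 also: mouse activin A protein probed at 4.33 µg/mL on printed slides; score merges bound-protein fluorescence near 667 nm with spot signal-to-noise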
# [11] = system: Human papillomavirus type 1a protein E7 (residues 44-93); assay: small molecules binding HPV E7 44-93 – biochemical, small-molecule microarray, residues 44-93, 635 nm fluorescence, primary screen (AID 1108); conditions: fluorescence 635 nm, higher = more signal;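 also: E7 fragment applied at 1 µg/mL in TBST for 1 h at 4 C; score combines spot fluorescence with its signal to noise ratio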
# [12] = hepatitis C replication reporter changes, two-sided – Huh7 cells, luciferase reporter, HCV replication inhibitor project, primary screen (AID 1109); conditions: Huh7 HCV replicon luciferase reporter, 48 h; higher = more signal;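 also: huh7 hepatoma cells harbouring a luciferase neomycin HCV replicon reporter; luciferase luminescence as measure of HCV replicon replication; test concentration not given here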
# [13] = molecular target: Left-right determination factor 2 (Homo sapiens) (UniProt O00292); assay: small molecules binding LEFTY2 protein – biochemical, small-molecule microarray, 635 nm fluorescence scan, primary screen (AID 1110); conditions: higher = more signal
# Chain of Left-right determination factor 2 (Homo sapiens) (O00292 whole entry, looked up): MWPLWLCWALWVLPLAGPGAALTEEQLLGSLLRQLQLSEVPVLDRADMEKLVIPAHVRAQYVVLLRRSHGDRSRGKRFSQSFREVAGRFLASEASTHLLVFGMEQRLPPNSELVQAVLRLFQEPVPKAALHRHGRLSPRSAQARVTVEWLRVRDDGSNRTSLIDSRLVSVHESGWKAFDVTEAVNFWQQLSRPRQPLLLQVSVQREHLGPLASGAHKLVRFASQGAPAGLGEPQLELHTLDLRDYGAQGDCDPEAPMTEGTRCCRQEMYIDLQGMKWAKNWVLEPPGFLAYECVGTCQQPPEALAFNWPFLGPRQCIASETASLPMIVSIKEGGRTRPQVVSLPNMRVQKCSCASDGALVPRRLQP
# [14] = molecular target: Calmodulin-1 (Homo sapiens) (UniProt P0DP23); assay: small molecules binding calmodulin-1 with EGTA – biochemical, small-molecule microarray, Cy5-labelled CALM1, profiling panel (AID 1111); conditions: Cy5-CALM1 binding fluorescence, higher = more signal;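 also: labelled calmodulin applied in Tris saline Tween buffer holding calcium plus EGTA and DTT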
# [15] = molecular target: Calmodulin-1 (Homo sapiens) (UniProt P0DP23); assay: small molecules binding Ca-loaded calmodulin-1 – biochemical, small-molecule microarray, Cy5-labelled CALM1, plus calcium, artefact control for SMM control-protein annotation, profiling panel (AID 1112); conditions: Cy5-CALM1 binding fluorescence, higher = more signal;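 also: score merges spot fluorescence with signal to noise from triplicate slides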
# [16] = probe aWnt5a binding to arrayed compounds – biochemical, biotinylated probe, 635/667 nm fluorescence, primary screen (AID 1113); conditions: small-molecule microarray, higher = more signal;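 also: score merges 667 nm fluorescence intensity with signal-to-noise per printed feature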
# [17] = probe aShh binding to arrayed compounds – biochemical, biotinylated probe, 635/667 nm fluorescence, primary screen (AID 1114); conditions: small-molecule microarray, higher = more signal;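 also: probe is biotin-labelled aShh protein from a stem cell growth factor screen; measures binding of labelled protein to compounds printed on the slide; score merges feature fluorescence at 667 nm with signal-to-noise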
# [18] = probe aNog binding to arrayed compounds – biochemical, biotinylated probe, 635/667 nm fluorescence, primary screen (AID 1115); conditions: small-molecule microarray, higher = more signal;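 also: probe is biotinylated aNog protein used at 0.15 µg/mL for 1 h at 4 C; z-score combines 667 nm fluorescence of each spot with its signal to noise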
# [19] = molecular target: Torsin-1A-interacting protein 1 (Homo sapiens) (UniProt Q5JTV8); assay: compound microarray binding of lysate hLAP1 – cell lysate, small-molecule microarray, COS7 lysate, 635/667 nm fluorescence, primary screen (AID 1116); conditions: 635 nm fluorescence, higher = more signal
# Chain of Torsin-1A-interacting protein 1 (Homo sapiens) (Q5JTV8 whole entry, looked up): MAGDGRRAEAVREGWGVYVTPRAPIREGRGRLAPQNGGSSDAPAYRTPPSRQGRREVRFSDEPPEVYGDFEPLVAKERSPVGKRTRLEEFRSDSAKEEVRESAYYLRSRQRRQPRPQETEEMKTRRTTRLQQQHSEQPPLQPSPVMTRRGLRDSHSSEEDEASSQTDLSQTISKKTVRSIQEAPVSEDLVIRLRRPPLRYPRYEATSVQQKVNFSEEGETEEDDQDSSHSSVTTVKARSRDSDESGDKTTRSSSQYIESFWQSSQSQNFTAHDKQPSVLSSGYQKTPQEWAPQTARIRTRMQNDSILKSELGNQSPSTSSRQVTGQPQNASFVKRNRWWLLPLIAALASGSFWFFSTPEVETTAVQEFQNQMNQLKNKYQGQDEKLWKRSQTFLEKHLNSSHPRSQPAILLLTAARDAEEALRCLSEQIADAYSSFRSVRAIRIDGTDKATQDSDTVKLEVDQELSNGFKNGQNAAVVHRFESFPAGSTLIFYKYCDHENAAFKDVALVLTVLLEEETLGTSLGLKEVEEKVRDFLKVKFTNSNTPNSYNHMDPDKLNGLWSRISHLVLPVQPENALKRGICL
# [20] = molecular target: Alpha-bungarotoxin (Bungarus multicinctus) (UniProt P60615); assay: compounds binding labelled alpha-BTX control protein – biochemical, small-molecule microarray, Alexa647 label, 635/667 nm fluorescence, artefact control for SMM control protein annotation, profiling panel (AID 1117); conditions: alpha-BTX-A647 binding fluorescence, higher = more signal
# Chain of Alpha-bungarotoxin (Bungarus multicinctus) (P60615 whole entry, looked up): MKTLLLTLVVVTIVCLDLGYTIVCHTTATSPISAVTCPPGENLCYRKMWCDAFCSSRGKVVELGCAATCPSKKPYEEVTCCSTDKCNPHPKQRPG
SMILES,composite z-score [1],composite z-score [2],composite z-score [3],z-score [4],composite z-score [5],composite z-score [6],composite z-score [7],composite z-score [8],composite z-score [9],composite z-score [10],composite z-score [11],z-score [12],composite z-score [13],composite z-score [14],composite z-score [15],composite z-score [16],composite z-score [17],composite z-score [18],composite z-score [19],composite z-score [20]
CC(C)(C)OC(=O)CC[C@]12N=C(c3ccc(OCCCO)cc3)O[C@H]1c1ccccc1N(CCS(=O)(=O)c1ccccc1)C2=O,1.17,0.438,0.52,0.0112 (inactive),0.905,1.23,0.545,0.975,0.445,0.924,1.39,-0.664,0.497,0.234,-0.353,0.0706,0.287,-0.344,0.751,1.41
[N-]=[N+]=NCc1ccccc1C[C@]1(C(=O)N2CCOCC2)N=C(c2ccc(OCCCO)cc2)O[C@H]1c1ccccc1N=[N+]=[N-],1,0.873,0.93,-0.928 (inactive),1.31,1.33,0.466,1.37,0.234,0.878,1.44,-2.21,0.536,1.14,0.792,0.0873,0.385,0.49,1.73,1.14
CC(C)C(CO)N1C(=O)[C@@H]2[C@H]3C(=O)OCC=C[C@H]3OC23C=CCN(C(C)C)C(=O)[C@@H]13 (stereo not given in full),-0.542,-0.202,-0.25,0.181 (inactive),-0.321,0.269,0.0755,0.354,0.254,0.756,-0.432,1.07,-0.0108,-0.531,-1.11,-0.2,-0.223,-0.0926,-0.262,-0.557
CN1C(=O)C2C=CC(C(O)C3=C[C@H]4C[C@@H](C3)C4(C)C)N(Nc3ccccc3)C2C1=O (stereo not given in full),0.46,0.462,0.63,0.757 (inactive),0.944,0.776,0.356,1.19,0.109,1.42,1.41,-0.181,0.269,0.18,-0.162,0.14,0.13,0.612,0.802,0.647
CN1C(=O)C2C=CC(C(O)c3cc(C(F)(F)F)cc(C(F)(F)F)c3)N(N3CCCCC3)C2C1=O (stereo not given),0.567,0.853,1.01,0.139 (inactive),0.246,-0.0883,-0.448,0.0198,-0.722,0.291,1.24,-0.353,-0.599,1.34,0.769,0.0775,0.42,1.15,0.287,0.49
COc1ccc([Si](C)(C)[C@H]2[C@H](CCO)O[C@@]3(C(=O)N(Cc4ccc(N5C(=O)COc6ccccc65)cc4)c4ccccc43)[C@@H]2C)cc1,0.0297,-0.0813,0.812,-1.15 (inactive),-0.712,-1.01,-0.95,-0.534,-0.297,-0.515,0.49,-4.92,-1.45,0.471,0.601,-0.147,-0.153,0.201,-0.373,0.11
C=CC[C@@]1(C(=O)N(C)C)N=C(c2ccc(OCCCO)cc2)O[C@@H]1c1ccccc1N=[N+]=[N-],1.59,1.33,1.35,-1.2 (inactive),0.826,1.2,0.145,0.884,0.368,0.636,0.608,-1.08,0.232,2.66,1.03,0.0597,0.613,2.21,2.7,2.95
COC(=O)C(CC#Cc1ccc2c(c1)[C@]1(C(=O)N2)[C@H](C(=O)O)[C@H]2C(=O)O[C@H](c3ccccc3)[C@H](c3ccccc3)N2[C@@H]1c1ccc(O)cc1)C(=O)OC,0.472,-0.0082,0.634,0.199 (inactive),0.284,-0.266,-0.46,-0.662,-0.685,-1.07,1.03,-0.374,-0.354,-0.345,0.0677,-0.124,-0.366,0.26,-0.273,-0.472
O=C1OCC=C[C@H]2OC34C=CCN(CCN5CCOCC5)C(=O)[C@H]3N(CCCO)C(=O)[C@@H]4[C@@H]12 (stereo not given in full),0.112,-0.218,-0.0654,-1.52 (inactive),-0.116,0.394,-0.0604,0.292,0.163,0.715,0.449,0.658,-0.235,-0.0514,-0.944,-0.18,-0.223,-0.326,0.819,-0.0967
O=C1OCCC/C=C\[C@H]2OC34C=CCN(Cn5nnc6ccccc65)C(=O)[C@H]3N(CCO)C(=O)[C@@H]4C12 (stereo not given in full),1.31,-0.316,0.292,-1.48 (inactive),-0.468,-0.963,-0.898,-1.41,-1.14,-0.171,-0.249,-0.317,-1.84,-0.173,0.963,-0.187,0.022,0.235,-0.482,-0.601
COc1ccc(C(O)C2C=CC3C(=O)N(c4ccccc4)C(=O)C3N2Nc2ccccc2F)cc1OCc1ccccc1 (stereo not given),1.21,1.21,1.08,0.249 (inactive),0.771,0.693,0.0115,0.711,-0.633,1.35,1.4,-0.0689,-0.477,2.15,0.983,0.108,0.232,-0.115,1.2,1.55
CCOC(=O)[C@H]1CC=C2CC1C(=O)N1CCC[C@@H]1[C@@H]2O[Si](C)(C)C(C)(C)C (stereo not given in full),-0.105,-0.539,-1.04,0.582 (inactive),-0.997,-1.22,-0.265,-1.02,-0.177,0.928,-0.404,-3.01,0.377,-1.45,-1.61,-0.237,-0.297,0.14,-0.523,-1.15
COc1ccc(C(O)C2C=CC3C(=O)NC(=O)C3N2Nc2ccccn2)cc1 (stereo not given),0.948,0.422,0.267,0.706 (inactive),0.257,-0.0877,0.686,0.304,0.645,0.371,-1.08,0.824,0.494,-1.3,-0.498,0.0158,-0.106,0.0861,0.658,-0.0568
CC1CC/C=C\[C@H]2OC34C=CCN(c5ccc(Cl)cc5)C(=O)[C@H]3N(CCO)C(=O)[C@]4(C)C2C(=O)O1 (stereo not given in full),0.111,-0.197,0.693,0.568 (inactive),-0.379,-0.15,-0.483,-0.646,-1.46,1.27,-1.01,-1.35,-1.1,-0.795,-0.633,-0.124,-0.367,-0.342,-0.485,-0.445
O=C1OCCC/C=C\[C@H]2OC34C=CCN(Cc5ccccc5)C(=O)[C@H]3N(CCCCCCO)C(=O)[C@@H]4C12 (stereo not given in full),-0.0862,0.227,0.932,-0.286 (inactive),-0.942,-0.457,-1.69,-1.27,-1.69,-0.546,0.103,-1.3,-1.74,-0.046,0.572,-0.206,-0.0337,-0.355,-1.03,-0.313
COc1ccc([Si](C)(C)[C@@H]2[C@@H](CCO)O[C@]3(C(=O)N(Cc4ccc(N5C(=O)COc6ccccc65)cc4)c4ccccc43)[C@H]2C)cc1,1.31,0.146,0.147,-1.68 (inactive),0.808,0.522,0.334,0.469,0.129,0.678,-0.674,-4.99,0.88,1.51,0.879,0.199,-0.0146,-0.394,0.572,0.896
